In PubChem BioAssay (EPA / NIEHS):
Records with an inconclusive call do not appear. The source made the active and inactive calls. The calls were made as follows, unless noted: active = hit-call score of the fitted dose curve at least 0.9, where 1 is the maximum; inactive = score below 0.9.

Assays:
[1] = ATG_XTT_Cytotoxicity: Cytotoxicity Assessment in the Attagene TRANS-FACTORIAL HepG2 Assay (AID 2283584; active = hit-call score of the fitted dose curve at least 0.9, where 1 is the maximum)
Summary of the method: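 HepG2 human liver cells, transiently transfected with multiple GAL4-UAS reporter units, were dosed and read at 24 h by XTT as cell number. Loss of signal was fitted relative to DMSO negative control baseline.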

[2] = read-out: Phosphatase and tensin (PTEN), PTEN (gene 5728); assay: LTEA_HepaRG_PTEN: Life Technologies and Expression Analysis (LTEA) Assay for Phosphatase and tensin (PTEN) using HepaRG (AID 2283523); conditions: mRNA level, 48 h; actives raise or lower the signal
Summary of the method: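 Expression of PTEN is quantified in the human liver line HepaRG following two days of dosing (top concentration 100 uM, half-log dilutions, 0.5% DMSO). Values derive from bidirectional curve fitting relative to DMSO controls.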

[3] = read-out: solute carrier (SLC22A1), SLC22A1 (gene 6580); assay: LTEA_HepaRG_SLC22A1: Life Technologies and Expression Analysis (LTEA) Assay for solute carrier (SLC22A1) using HepaRG (AID 2283524); conditions: mRNA level, 48 h; actives raise or lower the signal
Summary of the method: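 Transcript induction or suppression of SLC22A1 in human HepaRG cultures is scored after 48 h chemical treatment, with DMSO (0.5%) as baseline for bidirectional fitting. Concentrations span eight half-log points topping at 100 uM.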

[4] = read-out: Pyruvate Dehydrogenase Kinase 4 (PDK4), PDK4 (gene 5166); assay: LTEA_HepaRG_PDK4: Life Technologies and Expression Analysis (LTEA) Assay for Pyruvate Dehydrogenase Kinase 4 (PDK4) using HepaRG (AID 2283525); conditions: mRNA level, 48 h; actives raise or lower the signal
Summary of the method: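 Eight-point, half-log concentration series (max 100 uM, 0.5% DMSO) applied to differentiated HepaRG cells for 48 h in duplicate. Endpoint: PDK4 mRNA induction or repression by qRT-PCR against DMSO baseline.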

[5] = read-out: NAD(P)H dehydrogenase [quinone] 1 (NQO1), NQO1 (gene 1728); assay: LTEA_HepaRG_NQO1: Life Technologies and Expression Analysis (LTEA) Assay for NAD(P)H dehydrogenase [quinone] 1 (NQO1) using HepaRG (AID 2283526); conditions: mRNA level, 48 h; actives raise or lower the signal
Summary of the method: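 In this assay, gene expression is read by qRT-PCR after 48 h exposure of HepaRG cells to eight concentrations (max 100 uM, half-log) in 0.5% DMSO. Each chemical runs in duplicate, and activity is scored relative to vehicle.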

[6] = read-out: Nuclear factor erythroid 2-related factor 2 (Homo sapiens) (UniProt Q16236); assay: LTEA_HepaRG_NFE2L2: Life Technologies and Expression Analysis (LTEA) Assay for Nuclear factor erythroid 2-related factor 2 (NFE2L2) Transcription Factor using HepaRG (AID 2283527); conditions: mRNA level, 48 h; actives raise or lower the signal
Summary of the method: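 Human liver HepaRG line treated in duplicate for 48 h with an eight-point series topping at 100 uM. Gene expression of NFE2L2 by qRT-PCR, bidirectionally fitted against the vehicle control.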

[7] = read-out: succinate dehydrogenase complex iron sulfur subunit B (SDHB), SDHB (gene 6390); assay: LTEA_HepaRG_SDHB: Life Technologies and Expression Analysis (LTEA) Assay for succinate dehydrogenase complex iron sulfur subunit B (SDHB) using HepaRG (AID 2283528); conditions: mRNA level, 48 h; actives raise or lower the signal
Summary of the method: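 HepaRG, 48 h exposure, 8-pt half-log series from 100 uM in 0.5% DMSO, duplicates. Readout: SDHB mRNA by Fluidigm qRT-PCR vs housekeeping genes; bidirectional fit relative to DMSO.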

[8] = read-out: Signal transducer and activator of transcription 3 (Homo sapiens) (UniProt P40763); assay: LTEA_HepaRG_STAT3: Life Technologies and Expression Analysis (LTEA) Assay for Signal transducer and activator of transcription (STAT3) using HepaRG (AID 2283529); conditions: mRNA level, 48 h; actives raise or lower the signal
Summary of the method: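 In this transcriptional endpoint, HepaRG cultures receive test chemicals at up to 100 uM for 48 h, tested in duplicate. STAT3 mRNA is normalized to ACTB, GAPDH and POLR2A.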

[9] = read-out: solute carrier (SLCO1B1), SLCO1B1 (gene 10599); assay: LTEA_HepaRG_SLCO1B1: Life Technologies and Expression Analysis (LTEA) Assay for solute carrier (SLCO1B1) using HepaRG (AID 2283530); conditions: mRNA level, 48 h; actives raise or lower the signal
Summary of the method: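 Differentiated human HepaRG cells, plated 48 h, switched to serum-free induction medium and exposed in duplicate for 48 h to 8 half-log concentrations (top 100 uM) in 0.5% DMSO. SLCO1B1 mRNA by TaqMan qRT-PCR, normalized to ACTB/GAPDH/POLR2A.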

[10] = read-out: sulfotransferase 2A1 (SULT2A1), SULT2A1 (gene 6822); assay: LTEA_HepaRG_SULT2A1: Life Technologies and Expression Analysis (LTEA) Assay for sulfotransferase 2A1 (SULT2A1) using HepaRG (AID 2283531); conditions: mRNA level, 48 h; actives raise or lower the signal
Summary of the method: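 Differentiated human HepaRG cells in serum-free induction medium were exposed for 48 h to eight half-log concentrations (top 100 uM, 0.5% DMSO). SULT2A1 mRNA was measured by qRT-PCR, normalized to ACTB, GAPDH and POLR2A, and fitted bidirectionally against DMSO.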

[11] = read-out: Transforming Growth Factor (TGFA), TGFA (gene 7039); assay: LTEA_HepaRG_TGFA: Life Technologies and Expression Analysis (LTEA) Assay for Transforming Growth Factor (TGFA) using HepaRG (AID 2283532); conditions: mRNA level, 48 h; actives raise or lower the signal
Summary of the method: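 Gene expression of TGFA was quantified by qRT-PCR after human HepaRG cells were treated for 48 h with test chemicals (eight concentrations, highest 100 uM, 0.5% DMSO). Activity in either direction was fitted relative to DMSO.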

[12] = read-out: Transforming Growth Factor (TGFB1), TGFB1 (gene 7040); assay: LTEA_HepaRG_TGFB1: Life Technologies and Expression Analysis (LTEA) Assay for Transforming Growth Factor (TGFB1) Transporter using HepaRG (AID 2283533); conditions: mRNA level, 48 h; actives raise or lower the signal
Summary of the method: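 Differentiated human HepaRG cells in serum-free induction medium were exposed in duplicate for 48 h to eight concentrations (top 100 uM, half-log steps, 0.5% DMSO). TGFB1 mRNA was quantified by qRT-PCR, normalized to ACTB, GAPDH, POLR2A, and fitted bidirectionally against DMSO.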

TIMP1, TIMP1 (gene 7076) = assay: LTEA_HepaRG_TIMP1: Life Technologies and Expression Analysis (LTEA) Assay for TIMP1 using HepaRG (AID 2283534); conditions: mRNA level, 48 h; actives raise or lower the signal;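 also: TaqMan qRT-PCR signal normalized to ACTB GAPDH and POLR2A housekeeping genes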
Summary of the method: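 Differentiated human HepaRG cells in serum-free induction medium were exposed 48 h to chemicals (8 half-log concentrations, top 100 uM, 0.5% DMSO). TIMP1 mRNA was quantified by TaqMan qRT-PCR, normalized to ACTB/GAPDH/POLR2A; bidirectional fit versus DMSO.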

[13] = read-out: Tumor necrosis factor receptor 1 (TNFRSF1A), TNFRSF1A (gene 7132); assay: LTEA_HepaRG_TNFRSF1A: Life Technologies and Expression Analysis (LTEA) Assay for Tumor necrosis factor receptor 1 (TNFRSF1A) using HepaRG (AID 2283535); conditions: mRNA level, 48 h; actives raise or lower the signal
Summary of the method: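 Differentiated human HepaRG cells were exposed in duplicate for 48 h in serum-free induction medium to eight concentrations (top 100 uM, half-log steps, 0.5% DMSO). TNFRSF1A mRNA was quantified by qRT-PCR, normalized to ACTB, GAPDH and POLR2A, then fitted bidirectionally against DMSO.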

[14] = read-out: Thyroid Hormone Responsive (THRSP), THRSP (gene 7069); assay: LTEA_HepaRG_THRSP: Life Technologies and Expression Analysis (LTEA) Assay for Thyroid Hormone Responsive (THRSP) using HepaRG (AID 2283536); conditions: mRNA level, 48 h; actives raise or lower the signal
Summary of the method: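 Cell model: human HepaRG, approx. 100,000 cells/well, 0.5% DMSO vehicle. Exposure lasts 48 h; phenobarbital 1 mM serves as induction positive control. Gene expression is measured by qRT-PCR against three endogenous control genes.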

[15] = read-out: UDP glucuronosyltransferase (UGT1A1), UGT1A1 (gene 54658); assay: LTEA_HepaRG_UGT1A1: Life Technologies and Expression Analysis (LTEA) Assay for UDP glucuronosyltransferase (UGT1A1) using HepaRG (AID 2283538); conditions: mRNA level, 48 h; actives raise or lower the signal
Summary of the method: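 mRNA induction or loss of UGT1A1, by TaqMan qRT-PCR, in duplicate HepaRG wells after 48 h exposure to half-log dilutions topping at 100 uM; DMSO (0.5%) served as baseline.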

[16] = read-out: UDP glucuronosyltransferase (UGT1A6), UGT1A6 (gene 54578); assay: LTEA_HepaRG_UGT1A6: Life Technologies and Expression Analysis (LTEA) Assay for UDP glucuronosyltransferase (UGT1A6) using HepaRG (AID 2283539); conditions: mRNA level, 48 h; actives raise or lower the signal
Summary of the method: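 Human HepaRG cells were dosed for 48 h in serum-free induction medium with 0.5% DMSO vehicle, eight-point half-log series from 100 uM, in duplicate. UGT1A6 mRNA was measured by qRT-PCR, normalized to ACTB, GAPDH, POLR2A, and fitted bidirectionally against DMSO.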

[17] = read-out: X-box binding protein 1 (XBP1), XBP1 (gene 7494); assay: LTEA_HepaRG_XBP1: Life Technologies and Expression Analysis (LTEA) Assay for X-box binding protein 1 (XBP1) using HepaRG (AID 2283540); conditions: mRNA level, 48 h; actives raise or lower the signal
Summary of the method: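 Differentiated human HepaRG cells in serum-free induction medium were exposed in duplicate for 48 h to eight half-log concentrations up to 100 uM in 0.5% DMSO. XBP1 mRNA was quantified by qRT-PCR, normalised to ACTB, GAPDH and POLR2A, with bidirectional fitting against DMSO.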

[18] = LTEA_HepaRG_LDH_cytotoxicity: Cytotoxicity Assessment in the Life Technologies and Expression Analysis (LTEA) Assay (AID 2283563; active = hit-call score of the fitted dose curve at least 0.9, where 1 is the maximum)
Summary of the method: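 Differentiated human HepaRG cells, plated 48 h beforehand, were switched to serum-free induction medium and exposed for 48 h to eight half-log concentrations (top 100 uM) in 0.5% DMSO. LDH was measured in spent medium; activity was fitted relative to DMSO vehicle.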

[19] = read-out: Cellular tumor antigen p53 (Homo sapiens) (UniProt P04637); assay: LTEA_HepaRG_TP53: Life Technologies and Expression Analysis (LTEA) Assay for Tumor Protein P53 (TP53) using HepaRG (AID 2283537); conditions: mRNA level, 48 h; actives raise or lower the signal
Summary of the method: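 HepaRG, 48 h exposure, top 100 uM, half-log 8-point, 0.5% DMSO vehicle, duplicates. Read: TP53 mRNA by TaqMan qRT-PCR, normalised to ACTB/GAPDH/POLR2A; bidirectional fit vs DMSO.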

Measured: AC50

Chain of Signal transducer and activator of transcription 3 (Homo sapiens) (P40763 whole entry, looked up): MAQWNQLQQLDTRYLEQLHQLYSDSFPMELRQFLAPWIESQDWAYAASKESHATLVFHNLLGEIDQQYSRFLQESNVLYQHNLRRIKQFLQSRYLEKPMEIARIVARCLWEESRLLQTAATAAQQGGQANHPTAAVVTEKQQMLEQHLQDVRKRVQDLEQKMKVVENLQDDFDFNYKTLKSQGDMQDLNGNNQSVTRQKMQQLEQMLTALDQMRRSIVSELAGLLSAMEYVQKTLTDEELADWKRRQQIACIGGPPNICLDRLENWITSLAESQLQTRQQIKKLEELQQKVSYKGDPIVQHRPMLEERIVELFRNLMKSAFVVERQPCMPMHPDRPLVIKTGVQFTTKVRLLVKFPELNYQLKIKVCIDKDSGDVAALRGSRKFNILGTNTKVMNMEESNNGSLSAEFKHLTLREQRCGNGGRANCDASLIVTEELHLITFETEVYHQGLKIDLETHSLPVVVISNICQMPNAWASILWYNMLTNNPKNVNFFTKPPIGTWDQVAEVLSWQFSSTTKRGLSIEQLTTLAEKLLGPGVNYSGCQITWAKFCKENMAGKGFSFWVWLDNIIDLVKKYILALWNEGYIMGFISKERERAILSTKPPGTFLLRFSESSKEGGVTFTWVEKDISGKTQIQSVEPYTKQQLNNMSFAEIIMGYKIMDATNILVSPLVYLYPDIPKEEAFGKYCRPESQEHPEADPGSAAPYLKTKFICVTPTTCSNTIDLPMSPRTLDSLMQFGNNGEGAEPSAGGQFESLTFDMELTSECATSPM
Chain of Nuclear factor erythroid 2-related factor 2 (Homo sapiens) (Q16236 whole entry, looked up): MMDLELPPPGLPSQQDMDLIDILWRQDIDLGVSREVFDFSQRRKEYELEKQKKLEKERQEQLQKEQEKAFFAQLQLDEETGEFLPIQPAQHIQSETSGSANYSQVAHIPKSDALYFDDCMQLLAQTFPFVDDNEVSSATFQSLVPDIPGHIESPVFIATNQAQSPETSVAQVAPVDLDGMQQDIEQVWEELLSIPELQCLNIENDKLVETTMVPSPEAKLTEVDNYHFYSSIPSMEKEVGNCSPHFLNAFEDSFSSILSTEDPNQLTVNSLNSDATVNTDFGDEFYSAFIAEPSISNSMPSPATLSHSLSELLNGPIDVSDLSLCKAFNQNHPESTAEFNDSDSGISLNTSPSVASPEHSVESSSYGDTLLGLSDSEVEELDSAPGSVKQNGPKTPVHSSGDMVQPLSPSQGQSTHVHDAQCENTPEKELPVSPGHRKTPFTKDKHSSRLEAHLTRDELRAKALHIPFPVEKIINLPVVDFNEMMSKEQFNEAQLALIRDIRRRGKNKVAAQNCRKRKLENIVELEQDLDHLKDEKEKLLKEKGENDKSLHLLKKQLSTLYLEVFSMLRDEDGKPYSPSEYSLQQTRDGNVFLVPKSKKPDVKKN
Chain of Cellular tumor antigen p53 (Homo sapiens) (P04637 whole entry, looked up): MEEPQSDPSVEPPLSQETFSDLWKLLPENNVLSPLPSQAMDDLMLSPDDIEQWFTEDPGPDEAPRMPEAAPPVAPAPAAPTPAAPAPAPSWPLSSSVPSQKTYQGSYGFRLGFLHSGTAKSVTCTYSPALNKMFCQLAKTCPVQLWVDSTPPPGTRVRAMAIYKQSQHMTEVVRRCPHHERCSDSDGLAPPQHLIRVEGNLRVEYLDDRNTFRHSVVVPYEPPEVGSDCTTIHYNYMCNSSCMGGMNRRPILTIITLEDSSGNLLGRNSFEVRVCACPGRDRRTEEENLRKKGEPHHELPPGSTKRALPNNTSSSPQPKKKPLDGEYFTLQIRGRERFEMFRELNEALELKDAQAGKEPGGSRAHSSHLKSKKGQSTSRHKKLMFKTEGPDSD

Oc1ccc(I)cc1
inactive: [1]

ClC(Cl)c1ccccc1
not listed: [19]
inactive: all other assays above

N#Cc1cc([N+](=O)[O-])ccc1N
inactive: [1]

CCOP(=S)(Oc1ccc([N+](=O)[O-])cc1)c1ccccc1 (stereo not drawn)
active: [2] 0.0422 µM | [6] 37.9 µM | [14] 50 µM | [15] 12.7 µM
not listed: [5] | [9] | [19]
inactive: all other assays above

NNC(N)=S
inactive: [1]

CC(C)(C)c1ccc(O)cc1
not listed: [1] | [6] | [18]
inactive: all other assays above

CO/N=C(/C(=O)OC)c1ccccc1COc1ccccc1C
inactive: [1]

C=CC(=O)OCC(CC)(COC(=O)C=C)COC(=O)C=C
inactive: [1]

CCCCc1ccccc1
not listed: [19]
inactive: all other assays above

COP(=O)(CCC(=O)NCO)OC
inactive: [1]

O=[N+]([O-])c1ccc(Cl)c(Cl)c1
active: [14] 10.8 µM | [15] 13.5 µM
not listed: [19]
inactive: all other assays above

C=C(C)C(=O)OCC1CO1 (stereo not drawn)
inactive: [1]
